These results are taken from PubChem BioAssay.

A short description of the assay: probe aNOTCH2 binding on compound microarray – biochemical, small-molecule microarray, 635/667 nm fluorescence, primary screen (AID 1121).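 Also: score merges feature fluorescence read at 667 nm with its signal to noise.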 The settings on record: higher = more signal.
In the case of `CO[C@@H]1COC(=O)[C@@H]2CCCN2C(=O)[C@@H](C)COC(=O)[C@H](COCc2ccccc2)NC(=O)CC=C[C@H]1C`, the composite z-score is -0.147.
The same measure for `C#CCCCON=C1C[C@@H](O)[C@@H](O)[C@@H]2[C@@H]3C(=O)N([C@@H](C)c4ccccc4)C(=O)[C@@H]3CC[C@H]12`: -0.0554.
In the case of `COCCCNC(=O)[C@@]1(C)c2ccccc2C(=O)N(Cc2ccc(OC(F)(F)F)cc2)[C@H]1c1ccc(CO)cc1` it was -0.0836; in that of `C=COC[C@H]1CN2[C@@H](CC[C@@H](C)[C@@H]2c2ccc(Br)cc2)C(=O)O1`, 0.0877.
In the case of `CC(CCN1CCCCc2nc(C)c(C)cc21)=NOC(C)CN1CCCc2nc(C)c(C)cc21` (stereo not given) it was 0.153; in that of `CC(C)=NOCc1ccc(-c2cc(-c3ccccc3)no2)cc1`, -0.169; in that of `CCc1cc2c(nc1CC)CCN(CCC(C)=NOC[C@@H](O)[C@H]1O[C@@H]3OC(C)(C)O[C@@H]3[C@H]1O)C2`, -0.0891.
`COc1cccc([C@H]2Oc3ccc(OC)cc3C(=NO[C@H](C)c3cn([C@@H]4COC[C@H]4O)nn3)[C@@H]2O)c1`: the composite z-score was -0.179.
`O=C(NN=C1C[C@@H](O)[C@@H](O)[C@@H]2[C@@H]3C(=O)N(c4ccc(F)cc4F)C(=O)[C@@H]3CC[C@@H]12)OCc1ccccc1`: the composite z-score is -0.123.
In the case of `CCOC(=O)[C@H](Cc1ccccc1)NC(=O)CCC1CC(OC(=O)NCc2ccc3c(c2)OCO3)CC2(CCCC(COC(=O)NCc3cccc(C(F)(F)F)c3)O2)O1` (stereo not given in full) it was -0.123.
As to `C[C@@H](c1ccccc1)N1C(=O)[C@H]2[C@H]3[C@H](O)C=CC(=O)[C@@H]3CC[C@H]2C1=O`, the composite z-score was -0.132.
In the case of `Cc1cc2c(c(=O)o1)[C@H](O)[C@H]1O[C@H]1C2=O`, the composite z-score was -0.0076.
In the case of `COc1ccc(COC(=O)NN=C2C[C@@H](O)[C@@H](O)[C@@H]3[C@@H]4C(=O)N(c5ccc(F)cc5F)C(=O)[C@@H]4CC[C@@H]23)cc1` it was -0.14; in that of `CO[C@@H]1COC(=O)CCC[C@@H](C)[C@H](OC)COC(=O)CCC[C@H]1C`, -0.0907; in that of `O=C1C[C@@H](O)[C@@H](O)[C@@H]2[C@@H]3C(=O)N(Cc4ccc5c(c4)OCO5)C(=O)[C@@H]3CC[C@@H]12`, -0.0938.
In the case of `CC=CC1=C(CO)[C@H](O)[C@H]2O[C@H]2[C@H]1O` it was -0.146; in that of `CC(C)[C@H](NC(=O)OC(C)(C)C)[C@@H](O)CC(=O)OC(C)(C)C`, -0.144.
In the case of `CO[C@H]1COC(=O)[C@@H]2CCCN2C(=O)CC=C[C@@H](C)[C@H](OC)COC(=O)CC=C[C@@H]1C` it was -0.0931; in that of `COC(=O)[C@H](C)NC(=O)CCC1CC(OC(=O)NCCc2ccc(F)cc2)CC2(CCCC(COC(=O)NCCc3ccc(Cl)cc3)O2)O1` (stereo not given in full), -0.0261; in that of `CC(C)=CCCC(C)=CCON=C1[C@H]2CCn3c(=O)n(C)c(=O)n3[C@H]2[C@H](O)[C@@H]2O[C@H]12`, -0.14.
In the case of `O=C(NN=C1C[C@@H](O)[C@@H](O)[C@@H]2[C@@H]3C(=O)N(c4cccc(Oc5ccccc5)c4)C(=O)[C@@H]3CC[C@@H]12)OCc1ccccc1`, the composite z-score is -0.0995.
In the case of `CC(=O)OC[C@H]1O[C@H](C#CCCCc2ccccc2)C=C[C@@H]1OC(C)=O` it was -0.0772; in that of `CC(CCN1CCc2nc(-c3ccccc3)c(-c3ccccc3)cc2C1)=NO[C@H](C)c1cn([C@@H]2COC[C@H]2O)nn1`, -0.117; in that of `O[C@@H](Cc1ccccc1)[C@H]1C2C=CCCC(c3ccccc3)=C2CN1Cc1cccc(Cl)c1` (stereo not given in full), -0.0746.
In the case of `COc1ccc([Si](C)(C)[C@H]2[C@H](CCO)O[C@@]3(C(=O)N(Cc4cccc(NC(=O)[C@H](C)O)c4)c4ccccc43)[C@@H]2C)cc1` it was -0.13; in that of `O=C1NC(=O)C2C1C=CC(C(O)Cc1ccccc1)N2Nc1ccccn1` (stereo not given), -0.0079; in that of `CC(CCC(=O)OC[C@H]1O[C@H](C#Cc2ccccc2)C=C[C@@H]1Oc1ccc(C)cc1)=NOC[C@@H](O)COCc1ccco1`, -0.306.
In the case of `CC1CC/C=C\[C@H]2OC34C=CCN(Cn5nnc6ccccc65)C(=O)[C@H]3N(CCO)C(=O)[C@@H]4C2C(=O)O1` (stereo not given in full), the composite z-score was -0.15.
Consider `CCOC(=O)CCN1C(=O)[C@H]2[C@H]3[C@H](O)[C@H](O)CC(=NNC(=O)OCc4ccc(OC)cc4)[C@@H]3CC[C@H]2C1=O`, for which the composite z-score is -0.104.
The same measure for `CCN1C(=O)[C@H]2[C@H]3[C@H](O)[C@H](O)CC(=NOC(C)CN4CCCCc5nc(C)c(C)cc54)[C@@H]3CC[C@H]2C1=O` (stereo not given in full): -0.0539.
In the case of `C#CCCCON=C1C[C@@H](O)[C@@H](O)[C@@H]2[C@@H]3C(=O)N(CCC(=O)OCC)C(=O)[C@@H]3CC[C@@H]12` it was -0.0404.
The same measure for `CCN1C(=O)[C@H]2[C@H]3[C@H](O)[C@H](O)CC(=NO[C@@H]4O[C@H](CO)[C@@H](O)[C@H](O)[C@H]4O)[C@@H]3CC[C@H]2C1=O`: -0.203; for `COCC1=C2[C@@H](CCc3ccccc3)OB(O)C[C@@H]2n2c(=O)n(-c3ccccc3)c(=O)n2C1`: -0.0649.
For the compound `CN1C(=O)C2C=CC(C(O)c3ccc(Br)cc3)N(N(c3ccccc3)c3ccccc3)C2C1=O` (stereo not given), the composite z-score is -0.0976.
Consider `CC(CCN1CCCCc2nc(C)c(C)cc21)=NOC(C)CN1CCCCc2nc(C)c(C)cc21` (stereo not given), for which the composite z-score is -0.0131.
